According to PubChem BioAssay (Tox21):
Where “and” joins values, the source holds several entries; their conditions need not be identical. Equal values may be shown once. Inconclusive results are not listed. Where a call stands in place of a potency, no number is given. The source holds several records for some structures; these can differ, active in one and inactive in another. Calls of active or inactive are those of the source. Unless noted, the call rests on the fitted dose curve; in most records, active means well fitted curve in the direction sought with a large enough effect in the repeat runs; inconclusive means weak or mixed curves; inactive means no such curve, though single readings can be large; an effect the other way counts as inactive or inconclusive.

Key:
[1] = Human pregnane X receptor (PXR) small molecule agonists, qHTS cell viability counter screen (AID 1346977); further: nearly all actives have a fitted effect of over 50% in size
Method in brief: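 Viability counter screen: CellTiter-Fluor signal in PXR-Luc HepG2 cells, 24hr compound exposure, 37C, 5% CO2.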

[2] = Caspase-3/7 induction in HepG2 cells by small molecules, qHTS assay (AID 1346978); further: nearly all actives have a fitted effect of over 15% in size
Method in brief: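 Caspase-3/7 induction was measured by Caspase-Glo 3/7 luminescence (30 min, room temperature) after a 17 hr compound exposure of wild-type HepG2 cells seeded at 2,000 per well and pre-incubated 5 hr.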

[3] = Caspase-3/7 induction in CHO-K1 cells by small molecules, qHTS assay (AID 1346980); further: nearly all actives have a fitted effect of over 15% in size
Method in brief: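 Luminescent Caspase-Glo 3/7 read (30min, room temperature) quantified apoptosis induction. Cells were wild-type CHO-K1, treated with compound for 17hr at 37 C and 5% CO2.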

[4] = Caspase-3/7 induction in HepG2 cells by small molecules, qHTS cell viability counter screen (AID 1346981); further: nearly all actives have a fitted effect of over 30% in size; further: potency means the concentration at half of the fitted maximal effect
Method in brief: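 Wild-type HepG2 cells, 2,000/well, settled 5 hr at 37 C, 5% CO2 before compound addition. Viability read by CellTiter-Fluor fluorescence, reagent added after 16 hr compound exposure, then 1 hr at 37C, in the same wells as the caspase read.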

[5] = molecular target: Nuclear receptor subfamily 1 group I member 2 (Homo sapiens) (UniProt O75469); assay: Human pregnane X receptor (PXR) small molecule agonists, qHTS assay (AID 1346982); further: nearly all actives have a fitted effect of over 35% in size; further: potency means the concentration at half of the fitted maximal effect
Method in brief: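 PXR-Luc HepG2 reporter cells (CYP3A4-driven luciferase) in 5% charcoal-stripped FBS medium, plated 5 h before compound addition, then treated 24 h at 37C. Luciferase read by ONE-Glo luminescence after 30 min at room temperature.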

[6] = molecular target: Cytochrome P450 2D6 (Homo sapiens) (UniProt P10635); assay: Cytochrome P450 Family 2 Subfamily D Member 6 (CYP2D6) small molecule antagonists: luciferase reporter qHTS assay (AID 1671196); further: nearly all actives have a fitted effect of over 50% in size; further: potency means the concentration at half of the fitted maximal effect
Method in brief: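 Cell-free P450-Glo system: CYP2D6 with proluciferin substrate was pre-incubated with compound for 10 min, then reacted with NADPH regeneration for 1 h at room temperature. Luciferin product was detected after 20 min, and data were reported as relative luminescence units.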

[7] = molecular target: Cytochrome P450 2C19 (Homo sapiens) (UniProt P33261); assay: Cytochrome P450 Family 2 Subfamily C Member 19 (CYP2C19) small molecule antagonists: luciferase reporter qHTS assay (AID 1671197); further: nearly all actives have a fitted effect of over 65% in size; further: potency means the concentration at half of the fitted maximal effect
Method in brief: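 CYP2C19 P450-Glo, 1536-well qHTS. Cpd + enzyme/proluciferin substrate 10 min RT; + NADPH regen, 37C 1 h; stop with luciferin detection reagent, 20 min RT, luminescence (RLU). Pos ctrl ketoconazole.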

[8] = molecular target: Cytochrome P450 2C9 (Homo sapiens) (UniProt P11712); assay: Cytochrome P450 Family 2 Subfamily C Member 9 (CYP2C9) small molecule antagonists: luciferase reporter qHTS assay (AID 1671198); further: nearly all actives have a fitted effect of over 50% in size; further: potency means the concentration at half of the fitted maximal effect
Method in brief: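 Enzyme-substrate mix preincubated with compound 10 min at room temperature; reaction started with NADPH regeneration solution, 1 h 37C. Luminescent luciferin product read after 20 min detection reagent.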

[9] = molecular target: Cytochrome P450 1A2 (Homo sapiens) (UniProt P05177); assay: Cytochrome P450 Family 1 Subfamily A Member 2 (CYP1A2) small molecule antagonists: luciferase reporter qHTS assay (AID 1671199); further: nearly all actives have a fitted effect of over 50% in size; further: potency means the concentration at half of the fitted maximal effect
Method in brief: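 P450-Glo CYP1A2 enzyme–proluciferin substrate mix with compound 10 min at room temperature, then NADPH regeneration 1 h at room temperature. Luciferin detection reagent added, luminescence read after 20 min; furafylline positive control.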

[10] = molecular target: Voltage-gated inwardly rectifying potassium channel KCNH2 (Homo sapiens) (UniProt Q12809); assay: Human Ether-a-go-go-Related Gene (hERG) channel small molecule antagonists: fluorescence cell-based qHTS assay (AID 1671200); further: nearly all actives have a fitted effect of over 50% in size; further: potency means the concentration at half of the fitted maximal effect
Method in brief: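 Thallium served as the potassium surrogate; its influx into dye-loaded U2OS cells carrying the channel was measured by fluorescence over 2 min.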

[11] = Caspase-3/7 induction in CHO-K1 cells by small molecules, qHTS cell viability counter screen (AID 1346979); further: nearly all actives have a fitted effect of over 35% in size; further: potency means the concentration at half of the fitted maximal effect
Method in brief: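 Viability readout by fluorescence (CellTiter-Fluor) on wild-type CHO-K1 cells exposed for 16hr at 37C and 5% CO2 to compounds delivered in DMSO; reagent incubated 1hr before reading.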

[12] = molecular target: Cytochrome P450 3A4 (Homo sapiens) (UniProt P08684); assay: Cytochrome P450 Family 3 Subfamily A Member 4 (CYP3A4) small molecule antagonists: luciferase reporter qHTS assay (AID 1671201)
Method in brief: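 Relative luminescence units after 20 min with luciferin detection reagent served as read-out. Beforehand, CYP3A4 turned over a proluciferin substrate for 1 h at room temperature with NADPH regeneration, following 10 min compound preincubation.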

[13] = molecular target: Nuclear receptor subfamily 1 group I member 2 (Rattus norvegicus) (UniProt Q9R1A7); assay: Rat pregnane X receptor (rPXR) activation by small molecules, qHTS assay (AID 1346983); details: rPXR luciferase reporter cells, One-Glo luminescence, 24 h; max activation: stronger effect = higher value; further: nearly all actives have a fitted effect of over 20% in size; further: potency means the concentration at half of the fitted maximal effect
Method in brief: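 Luminescent readout (One-Glo luciferase, 30 min room temperature) followed 24 hr compound treatment at 37 C of rPXR cells plated 2,000 per well and preincubated 5hr; qHTS format with compounds delivered in DMSO.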

[14] = molecular target: Nuclear receptor subfamily 1 group I member 2 (Homo sapiens) (UniProt O75469); assay: CYP3A4 induction through human pregnane X receptor (PXR) by small molecules, qHTS assay (AID 1346984); further: nearly all actives have a fitted effect of over 40% in size
Method in brief: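 DPX-2 HepG2 cells carrying a PXR response element and CYP3A4-promoter luciferase construct, treated with compounds 24 hr at 37C. Then P450-Glo CYP3A4 Luciferin-IPA substrate (3uM final) for 3 hr at 37C, One-Glo added, luminescence read.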

[15] = molecular target: Nuclear receptor subfamily 1 group I member 2 (Homo sapiens) (UniProt O75469); assay: Human pregnane X receptor (PXR) activation by small molecules, qHTS assay (AID 1346985); further: nearly all actives have a fitted effect of over 40% in size
Method in brief: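 DPX-2 cells (HepG2 co-transfected with a PXR response element and a CYP3A4-promoter luciferase construct) were seeded at 2,000 per well, rested 5 hr at 37C, then exposed to DMSO-dissolved compounds for 24 hr. Activation was read as luciferase luminescence.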

[16] = molecular target: Thyrotropin-releasing hormone receptor (Homo sapiens) (UniProt P34981); assay: qHTS assay to identify small molecule agonists of the thyrotropin-releasing hormone receptor (TRHR) signaling pathway (AID 1346891; calls by dose curve;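 further: HEK293 cells expressing TRHR with calcium dye readout; series mostly up to about 58 µM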)
Method in brief: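 Compounds were tested as agonists at 15 concentrations, in triplicate, on TRHR-Hek293 cells; calcium-sensitive dye fluorescence was recorded for 3 min following addition.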

Chain of Nuclear receptor subfamily 1 group I member 2 (Rattus norvegicus) (Q9R1A7 whole entry, looked up): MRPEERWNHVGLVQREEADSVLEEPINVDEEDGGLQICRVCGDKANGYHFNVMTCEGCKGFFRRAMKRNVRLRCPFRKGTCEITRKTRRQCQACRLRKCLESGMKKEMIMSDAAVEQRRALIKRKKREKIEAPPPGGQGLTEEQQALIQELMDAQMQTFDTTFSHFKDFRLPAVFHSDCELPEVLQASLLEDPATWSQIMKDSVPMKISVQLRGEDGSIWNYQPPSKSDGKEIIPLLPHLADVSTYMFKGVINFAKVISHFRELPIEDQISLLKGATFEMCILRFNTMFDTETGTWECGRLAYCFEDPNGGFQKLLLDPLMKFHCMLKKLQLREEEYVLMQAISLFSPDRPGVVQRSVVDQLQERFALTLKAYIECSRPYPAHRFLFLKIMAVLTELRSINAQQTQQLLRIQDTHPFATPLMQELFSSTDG
Chain of Thyrotropin-releasing hormone receptor (Homo sapiens) (P34981 whole entry, looked up): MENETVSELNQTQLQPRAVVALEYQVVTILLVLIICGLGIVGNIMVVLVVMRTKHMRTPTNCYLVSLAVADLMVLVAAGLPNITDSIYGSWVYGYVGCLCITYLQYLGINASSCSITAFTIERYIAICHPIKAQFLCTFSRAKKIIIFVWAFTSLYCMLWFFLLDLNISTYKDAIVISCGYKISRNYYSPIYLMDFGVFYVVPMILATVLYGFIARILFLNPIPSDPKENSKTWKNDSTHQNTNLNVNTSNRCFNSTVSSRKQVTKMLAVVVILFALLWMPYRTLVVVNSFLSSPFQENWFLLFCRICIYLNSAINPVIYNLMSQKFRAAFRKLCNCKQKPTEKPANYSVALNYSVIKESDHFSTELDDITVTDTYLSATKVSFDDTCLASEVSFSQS
Chain of Cytochrome P450 2C9 (Homo sapiens) (P11712 whole entry, looked up): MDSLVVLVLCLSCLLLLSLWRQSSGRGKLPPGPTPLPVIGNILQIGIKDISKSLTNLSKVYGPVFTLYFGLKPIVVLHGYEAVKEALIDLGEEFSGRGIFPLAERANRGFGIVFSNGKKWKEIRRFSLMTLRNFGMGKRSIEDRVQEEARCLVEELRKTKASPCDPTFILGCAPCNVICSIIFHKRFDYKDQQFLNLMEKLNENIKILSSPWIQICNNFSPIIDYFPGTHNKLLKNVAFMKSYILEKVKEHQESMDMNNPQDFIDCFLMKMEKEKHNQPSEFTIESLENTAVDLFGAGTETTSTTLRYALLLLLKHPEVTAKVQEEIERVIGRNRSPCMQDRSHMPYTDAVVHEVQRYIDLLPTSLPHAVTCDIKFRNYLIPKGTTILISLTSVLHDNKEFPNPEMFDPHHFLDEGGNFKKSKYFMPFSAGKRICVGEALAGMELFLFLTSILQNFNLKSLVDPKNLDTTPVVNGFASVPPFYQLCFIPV
Chain of Nuclear receptor subfamily 1 group I member 2 (Homo sapiens) (O75469 whole entry, looked up): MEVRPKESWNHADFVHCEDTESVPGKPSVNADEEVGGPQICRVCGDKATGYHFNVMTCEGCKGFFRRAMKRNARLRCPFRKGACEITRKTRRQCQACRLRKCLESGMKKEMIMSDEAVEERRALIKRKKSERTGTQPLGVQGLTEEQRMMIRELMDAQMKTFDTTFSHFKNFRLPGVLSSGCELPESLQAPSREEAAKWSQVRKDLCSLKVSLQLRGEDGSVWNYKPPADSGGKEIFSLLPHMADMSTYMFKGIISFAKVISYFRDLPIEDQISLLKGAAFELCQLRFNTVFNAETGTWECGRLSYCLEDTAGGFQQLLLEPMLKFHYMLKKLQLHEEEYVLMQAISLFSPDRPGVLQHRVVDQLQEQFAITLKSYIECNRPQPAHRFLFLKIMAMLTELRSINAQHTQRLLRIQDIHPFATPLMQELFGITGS
Chain of Cytochrome P450 2C19 (Homo sapiens) (P33261 whole entry, looked up): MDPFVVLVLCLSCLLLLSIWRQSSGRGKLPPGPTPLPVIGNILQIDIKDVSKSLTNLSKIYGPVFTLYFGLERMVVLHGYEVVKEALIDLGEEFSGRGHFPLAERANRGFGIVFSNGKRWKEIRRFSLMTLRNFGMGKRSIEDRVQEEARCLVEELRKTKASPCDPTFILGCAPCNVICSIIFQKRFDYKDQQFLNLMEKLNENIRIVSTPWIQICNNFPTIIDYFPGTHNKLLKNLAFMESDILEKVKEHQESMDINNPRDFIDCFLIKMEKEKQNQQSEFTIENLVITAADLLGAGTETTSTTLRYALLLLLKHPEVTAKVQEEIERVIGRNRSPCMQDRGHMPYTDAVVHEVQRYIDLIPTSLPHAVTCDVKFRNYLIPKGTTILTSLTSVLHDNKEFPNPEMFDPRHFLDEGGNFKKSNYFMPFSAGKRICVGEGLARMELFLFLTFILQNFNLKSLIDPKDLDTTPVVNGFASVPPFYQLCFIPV
Chain of Cytochrome P450 2D6 (Homo sapiens) (P10635 whole entry, looked up): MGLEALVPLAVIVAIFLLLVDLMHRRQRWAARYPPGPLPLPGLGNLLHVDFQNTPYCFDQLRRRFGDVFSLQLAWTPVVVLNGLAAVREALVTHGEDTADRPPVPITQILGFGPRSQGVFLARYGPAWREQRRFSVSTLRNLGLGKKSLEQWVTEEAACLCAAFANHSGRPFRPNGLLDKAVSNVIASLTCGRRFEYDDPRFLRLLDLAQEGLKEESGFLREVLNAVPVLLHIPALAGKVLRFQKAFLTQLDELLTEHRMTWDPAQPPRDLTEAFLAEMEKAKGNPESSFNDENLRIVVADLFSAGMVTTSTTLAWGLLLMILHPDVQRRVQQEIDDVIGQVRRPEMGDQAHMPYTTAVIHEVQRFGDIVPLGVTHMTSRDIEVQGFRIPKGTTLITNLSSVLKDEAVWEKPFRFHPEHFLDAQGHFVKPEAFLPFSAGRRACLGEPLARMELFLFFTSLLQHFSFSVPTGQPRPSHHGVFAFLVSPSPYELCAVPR
Chain of Cytochrome P450 1A2 (Homo sapiens) (P05177 whole entry, looked up): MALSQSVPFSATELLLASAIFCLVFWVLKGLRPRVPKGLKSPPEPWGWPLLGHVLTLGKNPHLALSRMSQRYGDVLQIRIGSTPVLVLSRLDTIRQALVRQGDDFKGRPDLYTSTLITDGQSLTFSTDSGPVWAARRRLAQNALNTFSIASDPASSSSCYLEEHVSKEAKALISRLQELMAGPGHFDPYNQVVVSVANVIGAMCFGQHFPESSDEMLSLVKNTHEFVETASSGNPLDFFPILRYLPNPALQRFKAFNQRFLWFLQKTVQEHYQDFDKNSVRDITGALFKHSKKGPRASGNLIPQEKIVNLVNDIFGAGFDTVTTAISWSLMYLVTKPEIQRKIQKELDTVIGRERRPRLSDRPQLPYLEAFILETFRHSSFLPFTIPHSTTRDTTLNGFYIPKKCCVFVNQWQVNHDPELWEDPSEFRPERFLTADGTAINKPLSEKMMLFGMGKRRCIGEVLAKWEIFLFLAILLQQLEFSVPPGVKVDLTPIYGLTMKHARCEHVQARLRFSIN
Chain of Cytochrome P450 3A4 (Homo sapiens) (P08684 whole entry, looked up): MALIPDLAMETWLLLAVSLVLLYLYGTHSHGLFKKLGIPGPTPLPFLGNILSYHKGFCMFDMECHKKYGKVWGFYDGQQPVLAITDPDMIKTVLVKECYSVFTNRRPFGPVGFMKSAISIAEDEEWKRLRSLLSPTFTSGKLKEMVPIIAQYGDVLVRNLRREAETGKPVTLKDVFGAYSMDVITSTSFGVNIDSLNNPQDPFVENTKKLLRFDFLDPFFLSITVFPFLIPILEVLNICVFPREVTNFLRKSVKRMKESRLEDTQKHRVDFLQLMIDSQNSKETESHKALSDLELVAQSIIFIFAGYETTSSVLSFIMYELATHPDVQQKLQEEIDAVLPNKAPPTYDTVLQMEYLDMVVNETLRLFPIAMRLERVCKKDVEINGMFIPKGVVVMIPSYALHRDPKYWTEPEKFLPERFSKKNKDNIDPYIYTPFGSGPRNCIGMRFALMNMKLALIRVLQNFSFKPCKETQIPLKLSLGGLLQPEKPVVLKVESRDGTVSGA
Chain of Voltage-gated inwardly rectifying potassium channel KCNH2 (Homo sapiens) (Q12809 whole entry, looked up): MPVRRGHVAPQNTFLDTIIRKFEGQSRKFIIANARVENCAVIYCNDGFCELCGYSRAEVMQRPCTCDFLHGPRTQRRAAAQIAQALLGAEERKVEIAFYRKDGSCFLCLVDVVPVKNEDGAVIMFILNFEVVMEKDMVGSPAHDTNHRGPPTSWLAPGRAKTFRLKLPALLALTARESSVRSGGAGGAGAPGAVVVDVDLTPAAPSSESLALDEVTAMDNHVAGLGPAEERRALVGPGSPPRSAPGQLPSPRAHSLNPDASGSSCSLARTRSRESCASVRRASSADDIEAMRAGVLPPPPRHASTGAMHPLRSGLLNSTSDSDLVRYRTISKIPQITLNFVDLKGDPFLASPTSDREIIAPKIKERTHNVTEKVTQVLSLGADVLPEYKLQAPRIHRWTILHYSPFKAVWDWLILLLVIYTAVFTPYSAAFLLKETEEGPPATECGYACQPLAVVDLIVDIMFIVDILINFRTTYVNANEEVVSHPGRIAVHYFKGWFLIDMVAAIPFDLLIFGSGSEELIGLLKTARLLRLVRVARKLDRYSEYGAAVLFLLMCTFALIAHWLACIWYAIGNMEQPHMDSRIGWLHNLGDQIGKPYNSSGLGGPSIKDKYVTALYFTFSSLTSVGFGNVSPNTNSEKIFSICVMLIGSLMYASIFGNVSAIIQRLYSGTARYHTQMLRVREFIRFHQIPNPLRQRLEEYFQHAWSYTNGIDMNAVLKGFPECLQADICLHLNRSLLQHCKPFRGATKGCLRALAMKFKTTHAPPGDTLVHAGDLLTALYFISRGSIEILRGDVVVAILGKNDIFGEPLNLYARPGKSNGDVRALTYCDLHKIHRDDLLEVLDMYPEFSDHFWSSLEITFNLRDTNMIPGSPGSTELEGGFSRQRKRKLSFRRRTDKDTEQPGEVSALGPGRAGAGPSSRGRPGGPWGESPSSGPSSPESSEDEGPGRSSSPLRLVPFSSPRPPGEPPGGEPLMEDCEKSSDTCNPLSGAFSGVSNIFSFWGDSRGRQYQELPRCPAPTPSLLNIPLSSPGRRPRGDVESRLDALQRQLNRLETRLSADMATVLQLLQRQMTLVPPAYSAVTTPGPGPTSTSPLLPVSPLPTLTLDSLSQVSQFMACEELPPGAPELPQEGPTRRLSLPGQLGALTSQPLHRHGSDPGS

SMILES	Potency [1]	Potency [2]	Potency [3]	Potency [4]	Potency [5]	Potency [6]	Potency [7]	Potency [8]	Potency [9]	Potency [10]	Potency [11]	Potency [12]	max activation [13]	outcome [14]	outcome [15]	Potency [16]	Potency [13]
O=S(=O)(Oc1ccc(Cl)cc1Cl)c1ccccc1	inactive	inactive	inactive	inactive	49.4 µM (active) and 54.5 µM (active)	64.4 µM (active) and 63.3 µM (active)	811 nM (active) and 894 nM (active)	40.6 µM (active) and 35.6 µM (active)	2.28 µM (active) and 2.24 µM (active)	49.8 µM (active) and 34.7 µM (active)							
CC(=O)CCc1ccccc1	inactive	inactive	inactive	inactive	inactive	inactive	81 µM (active) and inactive	inactive	inactive	inactive	inactive	inactive					
C=C1CC[C@H](O)CC1=C/C=C1\CCC[C@]2(C)[C@@H]([C@H](C)/C=C/[C@H](C)C(C)C)CC[C@@H]12	inactive	inactive			34.1 µM (active) and 30.6 µM (active)		35.3 µM (active) and 25.2 µM (active)			inactive	54 µM (active) and 48.6 µM (active)		-1.33% (inactive)	inactive	inactive		
C[C@@H](O)[C@H]1C(=O)N2C(C(=O)O)=C(S[C@@H]3CN[C@H](C(=O)N(C)C)C3)[C@H](C)[C@H]12	inactive		inactive	inactive	inactive	17.4 µM (active) and inactive	inactive		15.5 µM (active) and inactive	inactive	inactive		-2.7% (inactive)	inactive	inactive		
COCC(=O)O	inactive	inactive	inactive	inactive	inactive	inactive	73 µM (active) and inactive	inactive	inactive	inactive	inactive	inactive					
CS(=O)(=O)Nc1ccc([N+](=O)[O-])cc1Oc1ccccc1		inactive		54.5 µM (active) and 29.8 µM (active)						inactive	54.5 µM (active)		-5.28% (inactive)			inactive	
CCOC(=O)[C@H](CCc1ccccc1)N[C@@H](C)C(=O)N1Cc2ccccc2C[C@H]1C(=O)O	inactive	inactive	inactive	inactive	30.9 µM (active) and 11.9 µM (active)	inactive	35.8 µM (active) and inactive	8.02 µM (active) and 12.3 µM (active)	inactive	inactive			-0.751% (inactive)	inactive	inactive		
COC(=O)Nc1nc2ccc(Sc3ccccc3)cc2[nH]1	inactive			inactive		inactive	25.2 µM (active) and inactive		12.6 µM (active)	inactive		inactive				inactive	1.26 µM (active)
O=c1c(-c2ccc(O)cc2)coc2cc(O)ccc12	inactive	inactive		inactive	30.3 µM (active) and 13.7 µM (active)	inactive	49.8 µM (active)	280 nM (active) and 159 nM (active)	31.4 µM (active) and 39.9 µM (active)	inactive							
Nc1nc2ncc(CNc3ccc(C(=O)N[C@@H](CCC(=O)O)C(=O)O)cc3)nc2c(=O)[nH]1	inactive	inactive		inactive	inactive	inactive	56.4 µM (active) and inactive	inactive		inactive		inactive	-0.844% (inactive)	inactive	inactive		
OCCOCCOCCOCCO	inactive			inactive	inactive	inactive	40.8 µM (active) and inactive	inactive	39.9 µM (active)	inactive						inactive	
C/C=C(C)/C=C/C=C(C)C	inactive			inactive	60.4 µM (active) and 27.3 µM (active)	inactive	70.2 µM (active) and 79.6 µM (active)		39.9 µM (active)	inactive							
